The structures appear in SMILES notation. Where “and” joins values, the source holds several entries; their conditions need not be identical. Equal values may be shown once. Where a name gives a salt, the structure may show the parent alone. ± gives the standard deviation of the averaged measurements.

For 40 compounds, cell viability results are on record in the supplement of paper PMC10042075.

This experiment relates to LASCPC-01. As to the kind of experiment: cell viability relative to DMSO control (fraction); higher = less growth inhibition (more viable cells). As to conditions: 2 µM; 72 h. How it is done:
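High-throughput single-dose screen in the LASCPC-01 NEPC cell line in 384-well plates. Cells were treated with each compound at 2 µM for 72 h, and viability was read by CellTiter-Glo luminescence. Values are normalised to the DMSO control (compound/DMSO) from three replicates; only the 5-HT-related subset of the 7315-compound library is given.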
In turn, `CN1C2CCCC1CC(NC(=O)c1nn(C)c3ccccc13)C2` (stereo not given) [Granisetron hydrochloride] displayed a cell viability of 0.955. To `CCN1CCN(c2cc(-c3ccc(F)cc3)c3c(n2)CCCCCC3)CC1` [Blonanserin] belongs 0.776; to `COc1cccc([C@H](O)C2CCN(CCc3ccc(F)cc3)CC2)c1OC` [Volinanserin], 1.06.

`O=c1ccccn1CC1(O)CCN(Cc2ccccc2)CC1`: the cell viability stood at 1.05. The compound `Cc1ccc(Sc2ccccc2N2CCNCC2)c(C)c1` displayed a cell viability of 1.01.

`N#Cc1ccc2[nH]cc(CCCCN3CCN(c4ccc5oc(C(N)=O)cc5c4)CC3)c2c1` [Vilazodone HCl]: the cell viability turned out to be 0.916. On to `Cn1ccc2cc(NC(=O)Nc3cccnc3)ccc21`, for which the cell viability was 1.03.

With `N#Cc1cc(CN2CCC(Nc3ncnc4sc(Cl)cc34)CC2)ccc1F`, the cell viability turned out to be 0.875. Turning to `CN[C@H]1CC[C@@H](c2ccc(Cl)c(Cl)c2)c2ccccc21` [Sertraline HCl], the cell viability came to 0.833. To `COc1cc(/C=C/C(=O)O)ccc1O` [Sodium ferulic] belongs 0.909; to `Cn1ccc2cc3c(cc21)CCN3C(=O)Nc1cccnc1`, 1.06. To `O=C(O)Cc1c[nH]c2ccc(O)cc12` [5-Hydroxyindolacetic acid] belongs 0.928; to `COc1ccccc1N1CCN(CCCNc2cc(=O)n(C)c(=O)n2C)CC1` [Urapidil], 1.18. Then `COc1ccccc1N1CCN(CCCCN2C(=O)c3ccccc3C2=O)CC1` [NAN-190 hydrobromide], with 0.884. Compound `CN(C)CC(c1ccc(O)cc1)C1(O)CCCCC1` (stereo not given) [Desvenlafaxine Succinate] yielded a cell viability of 0.883. Regarding `COc1ccc(NS(=O)(=O)c2sc3ccc(Cl)cc3c2C)cc1N1CCNCC1`, the cell viability is 1.09 and 0.772. Then `CNc1nn2c(C)c(N(C)C)c(C)nc2c1S(=O)(=O)c1ccccc1`, with 0.978; and `CCc1nn(CCCN2CCN(c3cccc(Cl)c3)CC2)c(=O)n1CCOc1ccccc1` [Nefazodone hydrochloride], with 1.03. Then `COCCCC/C(=N\OCCN)c1ccc(C(F)(F)F)cc1` [Fluvoxamine maleate], with 1.07 ± 0.028; and `Cc1nc2n(c(=O)c1CCN1CCC(c3noc4cc(F)ccc34)CC1)CCCC2` [Risperidone], with 0.99; and `CN1CCN2c3ccccc3Cc3ccccc3C2C1` (stereo not given) [Mianserin hydrochloride], with 1.04. Then `Cn1cc(C(=O)[C@@H]2CCc3[nH]cnc3C2)c2ccccc21` [Ramosetron], with 1.08; and `O=c1[nH]c2ccccc2n1CCN1CCN(c2cccc(C(F)(F)F)c2)CC1` [Flibanserin], with 1.02; and `CCCCN1CCC(CNC(=O)c2c3n(c4ccccc24)CCCO3)CC1` [Piboserod], with 1.21. Consider `O=c1c(-c2ccc(O)cc2)coc2c([C@@H]3O[C@H](CO)[C@@H](O)[C@H](O)[C@H]3O)c(O)ccc12` [Puerarin], for which the cell viability is 0.989. Then `CNS(=O)(=O)CCc1ccc2[nH]cc(C3CCN(C)CC3)c2c1` [Naratriptan hydrochloride], with 1.02. The compound `COc1ccc(NC(=O)c2ccc(-c3ccc(-c4noc(C)n4)cc3C)cc2)cc1N1CCN(C)CC1` displayed a cell viability of 0.512. Compound `CN1CCC[C@@H]1Cc1c[nH]c2ccc(CCS(=O)(=O)c3ccccc3)cc12` [Eletriptan HBr] returned a cell viability of 0.983. To `COc1ccccc1N1CCN(CCN2C(=O)CC3(CCCC3)CC2=O)CC1` [BMY 7378 dihydrochloride] belongs 1.07. To `O=C1Cc2cc(CCN3CCN(c4nsc5ccccc45)CC3)c(Cl)cc2N1` [Ziprasidone] belongs 0.987; to `CN(C)CCCN1c2ccccc2CCc2ccc(Cl)cc21` [Clomipramine HCl], 0.826; to `COc1cc(N)c(Cl)cc1C(=O)NC1CCN(CCCOc2ccc(F)cc2)CC1OC` (stereo not given) [Cisapride], 0.803. Then `Cc1nccn1CC1CCc2c(c3ccccc3n2C)C1=O` (stereo not given) [Ondansetron HCl], with 1.03; and `NCCc1c[nH]cn1` [Histamine], with 1.07. The compound `Cc1nccn1CC1CCc2c(c3ccccc3n2C)C1=O` (stereo not given) [Ondansetron hydrochloride] returned a cell viability of 1.12.

In the case of `CN(C)CCCN1c2ccccc2CCc2ccccc21` [Imipramine hydrochloride], the cell viability amounted to 1.13. To `CN(C)CCC=C1c2ccccc2CCc2ccccc21` [Amitriptyline HCl] belongs 1.15; to `Cc1cc2c(cc1Cl)N(C(=O)Nc1ccc(Oc3cccnc3C)nc1)CC2`, 0.0538. Then `O=C1CCc2ccc(OCCCCN3CCN(c4cccc(Cl)c4Cl)CC3)cc2N1` [Aripiprazole], with 1.05; and `COc1ccccc1N1CCN(CCN2C(=O)CC3(CCCC3)CC2=O)CC1`, with 0.815.
